Inconclusive results are not listed. Activity calls are given as the source filed them. Unless noted, calls come from the whole dose curve; as a rule, active = well fitted curve in the direction sought with a large enough effect in the repeat runs; inconclusive = weak or mixed curves; inactive = no such curve, though single readings can be large; an effect the other way counts as inactive or inconclusive.
Experiments:
[1] = qHTS assay to identify small molecule agonists of the androgen receptor (AR) signaling pathway in the presence of an antagonist - cell viability counter screen (AID 1259379);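 note: MDA-kb2 human breast cancer cells carrying an MMTV luciferase reporter; series mostly up to about 92 µM; nearly all actives have a fitted effect of over 25% in size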
Summary of the method: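 Cells: MDA-kb2 (MMTV-luc, AR and GR elements), 3,000/well, 5 hr settle. Added: nilutamide 3.0uM final, then compounds (15 conc.). Incubation: 16 hr, 37C, no CO2. Read-out: CellTiter-Fluor, 1 hr, fluorescence.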

[2] = qHTS assay to identify small molecule agonists of the estrogen receptor beta (ER-beta) signaling pathway - cell viability counter screen (AID 1259380); note: nearly all actives have a fitted effect of over 30% in size
Summary of the method: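 HEK293T ER-beta-UAS-bla; 2% CS-FBS; 6 hr pre-plate, 16 hr cpd at 37C/5% CO2; LiveBLAzer read first, then CellTiter-Glo 30 min RT, luminescence.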

[3] = qHTS assay to identify small molecule antagonists of the estrogen receptor beta (ER-beta) signaling pathway - cell viability counter screen (AID 1259382);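 note: HEK293T cells carrying ER-beta-UAS-bla reporter stimulated with estradiol; series mostly up to about 92 µM; nearly all actives have a fitted effect of over 55% in size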
Summary of the method: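 Cells: ER-beta-UAS-bla HEK293T, 2,000/well, 2% CS-FBS, 6 hr settle. Cpd + E2 (1nM final), 16 hr, 37C/5% CO2. Bla FRET substrate 2 hr RT, then CellTiter-Glo 30 min RT, luminescence.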

[4] = biological target: Estrogen receptor (Homo sapiens) (UniProt P03372); test: qHTS assay to identify small molecule agonists of the estrogen receptor alpha (ER-alpha) signaling pathway in the presence of an antagonist (AID 1259383; calls by dose curve; note: top concentration of the series differs between compounds; nearly all actives have a fitted effect of over 15% in size)
Chain of Estrogen receptor (Homo sapiens) (P03372 whole entry, looked up): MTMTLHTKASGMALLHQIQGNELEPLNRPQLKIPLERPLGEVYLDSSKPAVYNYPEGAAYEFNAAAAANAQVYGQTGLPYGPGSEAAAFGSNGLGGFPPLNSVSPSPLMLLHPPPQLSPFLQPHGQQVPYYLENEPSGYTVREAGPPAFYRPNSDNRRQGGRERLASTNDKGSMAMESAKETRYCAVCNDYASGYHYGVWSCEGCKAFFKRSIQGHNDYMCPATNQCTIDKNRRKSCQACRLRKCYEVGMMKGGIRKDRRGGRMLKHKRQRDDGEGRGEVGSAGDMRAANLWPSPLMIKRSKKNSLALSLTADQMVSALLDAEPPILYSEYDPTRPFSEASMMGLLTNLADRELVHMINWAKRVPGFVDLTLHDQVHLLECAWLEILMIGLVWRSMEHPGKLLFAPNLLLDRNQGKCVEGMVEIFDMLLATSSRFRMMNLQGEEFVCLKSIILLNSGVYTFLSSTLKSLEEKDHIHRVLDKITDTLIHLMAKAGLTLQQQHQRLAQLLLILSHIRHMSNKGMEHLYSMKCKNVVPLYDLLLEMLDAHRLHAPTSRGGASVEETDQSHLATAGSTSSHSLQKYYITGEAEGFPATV
Summary of the method: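 VM7Luc4E2, endog. ER-alpha + 4×ERE-luc; charcoal-stripped FBS, phenol red-free, 5 d; 24hr plating; +10.0nM ICI-182,780 (final); cpds 15 conc, 22hr, 37C/5% CO2; ONE-Glo luminescence.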

[5] = qHTS assay to identify small molecule agonists or antagonists of the thyroid stimulating hormone receptor (TSHR) signaling pathway - wild type cell line counter screen (AID 1259384; calls by dose curve)
Summary of the method: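 Counter screen in untransfected Hek293: compounds (15-point titration, triplicate) plus phosphodiesterase inhibitor Ro20-1724 added after 18 h plating; 30 min RT. Intracellular cAMP via competitive d2/cryptate immunoassay, 1 h incubation.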

[6] = biological target: Thyrotropin receptor (Homo sapiens) (UniProt P16473); test: qHTS assay to identify small molecule antagonists of the thyroid stimulating hormone receptor (TSHR) signaling pathway (AID 1259385; calls by dose curve; note: nearly all actives have a fitted effect of over 20% in size)
Chain of Thyrotropin receptor (Homo sapiens) (P16473 whole entry, looked up): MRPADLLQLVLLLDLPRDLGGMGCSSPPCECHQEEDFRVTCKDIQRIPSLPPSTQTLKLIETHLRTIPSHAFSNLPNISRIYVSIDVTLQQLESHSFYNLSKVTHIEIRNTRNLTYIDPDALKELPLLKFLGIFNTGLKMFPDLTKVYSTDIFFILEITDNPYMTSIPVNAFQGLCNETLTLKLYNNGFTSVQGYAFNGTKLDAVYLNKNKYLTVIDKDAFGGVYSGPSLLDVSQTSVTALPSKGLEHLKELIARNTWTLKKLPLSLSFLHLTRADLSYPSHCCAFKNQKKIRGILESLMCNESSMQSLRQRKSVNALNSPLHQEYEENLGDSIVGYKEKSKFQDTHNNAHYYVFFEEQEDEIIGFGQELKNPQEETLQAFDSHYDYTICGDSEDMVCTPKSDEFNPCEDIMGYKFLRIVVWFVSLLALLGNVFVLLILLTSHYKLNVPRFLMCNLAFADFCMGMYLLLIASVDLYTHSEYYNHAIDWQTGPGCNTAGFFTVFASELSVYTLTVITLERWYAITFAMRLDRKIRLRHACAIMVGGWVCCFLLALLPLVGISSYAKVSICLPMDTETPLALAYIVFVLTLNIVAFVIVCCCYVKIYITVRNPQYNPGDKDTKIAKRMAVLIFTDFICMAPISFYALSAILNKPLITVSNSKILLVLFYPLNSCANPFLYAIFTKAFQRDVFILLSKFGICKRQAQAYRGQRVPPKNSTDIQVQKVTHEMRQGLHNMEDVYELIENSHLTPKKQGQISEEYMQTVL
Summary of the method: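 Antagonist mode: compound-treated TSHR-expressing HEK293 cells were stimulated with 1.5 ng/mL TSH (final) in presence of Ro20-1724 for 30 min at RT. HTRF cAMP detection after 1 h; each compound tested at 15 concentrations, triplicate.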

[7] = qHTS assay to identify small molecule agonists of the estrogen receptor alpha (ER-alpha) signaling pathway in the presence of an antagonist - cell viability counter screen (AID 1259386);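 note: series mostly up to about 92 µM; cells exposed to compounds for 22 h at 37 °C before the viability read; nearly all actives have a fitted effect of over 30% in size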
Summary of the method: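 VM7Luc4E2, stripped-serum pre-culture 5 d; 24hr plating; +ICI-182,780 10.0nM final; cpds 15 conc, 22hr, 37C/5% CO2; CellTiter-Fluor added at 21hr, fluorescence 1hr later.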

[8] = biological target: Progesterone receptor (Homo sapiens) (UniProt P06401); test: qHTS assay to identify small molecule agonists of the progesterone receptor (PR) signaling pathway (AID 1346784; calls by dose curve; note: nearly all actives have a fitted effect of over 30% in size; note: potency is the fitted concentration of half-maximal effect)
Chain of Progesterone receptor (Homo sapiens) (P06401 whole entry, looked up): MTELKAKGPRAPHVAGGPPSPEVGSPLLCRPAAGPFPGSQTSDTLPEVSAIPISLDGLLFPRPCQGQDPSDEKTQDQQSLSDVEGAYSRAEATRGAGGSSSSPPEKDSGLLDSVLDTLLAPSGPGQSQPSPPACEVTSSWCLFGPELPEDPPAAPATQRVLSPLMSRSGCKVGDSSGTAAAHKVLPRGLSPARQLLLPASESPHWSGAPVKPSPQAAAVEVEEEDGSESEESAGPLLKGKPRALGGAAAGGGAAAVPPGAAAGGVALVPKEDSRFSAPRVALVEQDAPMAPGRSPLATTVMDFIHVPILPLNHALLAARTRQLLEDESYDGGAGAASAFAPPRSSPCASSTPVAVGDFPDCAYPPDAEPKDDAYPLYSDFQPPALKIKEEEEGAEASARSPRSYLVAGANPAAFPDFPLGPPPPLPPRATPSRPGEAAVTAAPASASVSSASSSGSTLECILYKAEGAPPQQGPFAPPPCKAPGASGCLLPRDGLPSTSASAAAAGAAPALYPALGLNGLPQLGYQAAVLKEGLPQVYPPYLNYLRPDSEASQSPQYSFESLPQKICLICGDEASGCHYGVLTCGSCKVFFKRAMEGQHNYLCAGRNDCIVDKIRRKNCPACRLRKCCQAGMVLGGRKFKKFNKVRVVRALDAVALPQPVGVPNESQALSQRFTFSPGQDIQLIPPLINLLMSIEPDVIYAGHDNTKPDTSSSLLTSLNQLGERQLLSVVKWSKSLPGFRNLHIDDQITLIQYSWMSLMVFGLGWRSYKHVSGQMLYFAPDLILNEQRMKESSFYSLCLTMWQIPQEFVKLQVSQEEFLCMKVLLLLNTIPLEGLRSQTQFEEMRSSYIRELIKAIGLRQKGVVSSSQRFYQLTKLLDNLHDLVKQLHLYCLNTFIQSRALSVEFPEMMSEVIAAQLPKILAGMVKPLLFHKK
Summary of the method: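 Using charcoal-stripped serum (2%) to limit endogenous steroids, PR-UAS-bla HEK 293T cells received compounds for 16 hr at 37C after 6 hr plating; beta-lactamase FRET fluorescence was recorded following 2 hr substrate loading at room temperature.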

[9] = biological target: Progesterone receptor (Homo sapiens) (UniProt P06401); test: qHTS assay to identify small molecule antagonists of the progesterone receptor (PR) signaling pathway (AID 1346795; active = well fitted inhibition curve with a large enough effect in the signal ratio in the repeat runs, not every such curve was filed as active; the % refers to the signal ratio; note: potency is the fitted concentration of half-maximal effect)
Summary of the method: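 Inhibition of R5020-induced (1 nM final) beta-lactamase reporter signal in PR-UAS-bla HEK293T cells was scored by FRET fluorescence after overnight (16 hr) compound treatment.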

[10] = qHTS assay to identify small molecule antagonists of the progesterone receptor (PR) signaling pathway - cell viability counter screen (AID 1346798); note: series mostly up to about 92 µM; nearly all actives have a fitted effect of over 50% in size
Summary of the method: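 ATP content as viability readout: CellTiter-Glo luminescence, 30 min room temperature, in PR-UAS-bla HEK293T cells after 16 hr compound/R5020 treatment at 37C and 5% CO2.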

[11] = qHTS assay to identify small molecule agonists of the progesterone receptor (PR) signaling pathway - cell viability counter screen (AID 1346799; calls by dose curve; note: nearly all actives have a fitted effect of over 45% in size)
Summary of the method: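 Cytotoxicity in PR-bla HEK293T cells: 16 h compound, 37C; CellTiter-Glo added post-FRET read; luminescence after 30 min RT.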

[12] = qHTS assay to identify small molecule antagonists of the TGF-beta/Smad signaling pathway - cell viability counter screen (AID 1346824); note: nearly all actives have a fitted effect of over 50% in size
Summary of the method: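 Cytotoxicity counter-screen run in the same wells as the beta-lactamase Smad reporter read: CellTiter-Glo luminescence after 30 min at room temperature. HEK 293T SBE-bla cells had 5 hr compound exposure at 37 C with TGF-beta1 (0.25 ng/mL stock).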

[13] = qHTS assay to identify small molecule agonists of the TGF-beta/Smad signaling pathway - cell viability counter screen (AID 1346829); note: top concentration of the series differs between compounds; nearly all actives have a fitted effect of over 45% in size
Summary of the method: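 Same-well cytotoxicity: CellTiter-Glo added after the 2 hr room-temperature beta-lactamase substrate step, luminescence measured 30 min later; cells had 5 hr of compound at 37 C.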

[14] = qHTS assay to identify small molecule agonists of the TGF-beta/Smad signaling pathway (AID 1346859; active = well fitted activation curve with a large enough effect in the signal ratio in the repeat runs, not every such curve was filed as active; the % refers to the signal ratio; note: series mostly up to about 77 µM)
Summary of the method: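 Stable Smad binding element-beta-lactamase HEK 293T cells; 5 hr compound exposure at 37 C under 5% CO2; 2 hr room-temperature substrate step; fluorescence excited at 405 nm, collected at 460 nm and 530 nm.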

[15] = biological target: Estrogen receptor beta (Homo sapiens) (UniProt Q92731); test: qHTS assay to identify small molecule agonists of the estrogen receptor beta (ER-beta) signaling pathway (AID 1259377; active = well fitted activation curve with a large enough effect in the signal ratio in the repeat runs, not every such curve was filed as active; the % refers to the signal ratio)
Chain of Estrogen receptor beta (Homo sapiens) (Q92731 whole entry, looked up): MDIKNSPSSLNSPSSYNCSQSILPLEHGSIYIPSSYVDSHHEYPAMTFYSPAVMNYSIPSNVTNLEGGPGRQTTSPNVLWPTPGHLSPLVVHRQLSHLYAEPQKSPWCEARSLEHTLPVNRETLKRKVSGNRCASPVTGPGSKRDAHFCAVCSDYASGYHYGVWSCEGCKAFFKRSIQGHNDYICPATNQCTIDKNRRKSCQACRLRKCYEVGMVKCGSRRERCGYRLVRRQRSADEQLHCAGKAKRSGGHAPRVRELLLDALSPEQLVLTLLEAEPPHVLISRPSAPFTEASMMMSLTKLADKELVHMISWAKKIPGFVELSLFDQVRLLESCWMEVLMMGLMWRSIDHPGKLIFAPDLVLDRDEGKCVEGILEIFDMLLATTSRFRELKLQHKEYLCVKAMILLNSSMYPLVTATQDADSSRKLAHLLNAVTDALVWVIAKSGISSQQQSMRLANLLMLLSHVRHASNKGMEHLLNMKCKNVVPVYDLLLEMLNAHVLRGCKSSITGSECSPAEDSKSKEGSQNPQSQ
Summary of the method: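 In HEK293T cells bearing a UAS-beta-lactamase reporter under ER-beta control, DMSO-delivered compounds were incubated for 16 hr at 37C. Activity was detected as fluorescence 2 hours after LiveBLAzer B/G FRET substrate addition.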

[16] = biological target: Estrogen receptor beta (Homo sapiens) (UniProt Q92731); test: qHTS assay to identify small molecule antagonists of the estrogen receptor beta (ER-beta) signaling pathway (AID 1259378; active = well fitted inhibition curve with a large enough effect in the signal ratio in the repeat runs, not every such curve was filed as active; the % refers to the signal ratio)
Summary of the method: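 Antagonist mode: compounds added to beta-lactamase reporter HEK293T ER-beta-UAS cells stimulated with E2 (1nM final), 16 hr at 37C. LiveBLAzer B/G FRET substrate, 2 hours room temperature, fluorescence read-out.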

[17] = biological target: Thyrotropin-releasing hormone receptor (Homo sapiens) (UniProt P34981); test: qHTS assay to identify small molecule antagonists of the thyrotropin-releasing hormone receptor (TRHR) signaling pathway (AID 1346877; active = well fitted inhibition curve with a large enough effect in the repeat runs, not every such curve was filed as active; note: series mostly up to about 51 µM)
Chain of Thyrotropin-releasing hormone receptor (Homo sapiens) (P34981 whole entry, looked up): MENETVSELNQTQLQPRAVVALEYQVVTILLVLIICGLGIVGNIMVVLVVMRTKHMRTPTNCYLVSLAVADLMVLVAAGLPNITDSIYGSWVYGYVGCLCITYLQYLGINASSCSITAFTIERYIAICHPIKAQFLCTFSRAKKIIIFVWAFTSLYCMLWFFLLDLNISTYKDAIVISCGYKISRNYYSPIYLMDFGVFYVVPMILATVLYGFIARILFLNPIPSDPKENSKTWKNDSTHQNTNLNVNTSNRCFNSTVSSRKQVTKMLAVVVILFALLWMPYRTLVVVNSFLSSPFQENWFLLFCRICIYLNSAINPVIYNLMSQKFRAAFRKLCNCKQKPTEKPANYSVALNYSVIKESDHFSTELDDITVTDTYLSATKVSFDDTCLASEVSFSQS
Summary of the method: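 Intracellular calcium fluorescence, read kinetically every second over 3 min, reports TRH-evoked signalling in HEK293 cells carrying TRHR. Test compounds were added 5 min ahead of a 1 nM TRH challenge.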

[18] = biological target: Thyrotropin-releasing hormone receptor (Homo sapiens) (UniProt P34981); test: qHTS assay to identify small molecule agonists of the thyrotropin-releasing hormone receptor (TRHR) signaling pathway (AID 1346891; calls by dose curve;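 note: HEK293 cells expressing TRHR with calcium dye readout; series mostly up to about 58 µM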)
Summary of the method: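 In 1536-format, 1500 TRHR-Hek293 cells per well grew 18 h, took up calcium dye for 2 h at 37 °C, received compound, and were read kinetically; 15-point titrations, triplicates.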
% is set by controls: 0 for no effect and ±100 for the full control effect.

CC(C)(C)C(=O)c1ccccc1
inactive: Potency [1] | Potency [2] | outcome [3] | outcome [4] | outcome [5] | outcome [6] | Potency [7] | Potency [8] | Potency [9] | Potency [10] | Potency [11] | outcome [12] | outcome [13] | outcome [14]

CC(C)[C@H]1CC[C@@H](C)CC1=O
inactive: Potency [2] | outcome [3] | outcome [5] | outcome [6] | Potency [7] | Potency [8] | Potency [9] | Potency [10] | Potency [11] | outcome [13] | outcome [14]

CC1OC1C1CCC2(C)OC2C1 (configuration not stated)
inactive: Potency [15] | Potency [16] | outcome [3] | outcome [4] | outcome [5] | outcome [6] | Potency [7] | Potency [8] | Potency [10] | Potency [11] | outcome [12] | outcome [13] | outcome [14] | outcome [17]

O=C(c1ccccc1O)c1ccccc1O
active: Potency [9] 27 µM
inactive: Potency [15] | Potency [2] | outcome [3] | outcome [4] | outcome [5] | outcome [6] | Potency [7] | Potency [8] | Potency [11] | outcome [12] | outcome [13] | outcome [14]

CCCn1cc[n+](C)c1C
inactive: Potency [1] | Potency [2] | outcome [3] | Potency [7] | Potency [10] | outcome [12] | outcome [13] | outcome [14]

CC(CC=O)CC(C)(C)C (configuration not stated)
inactive: Potency [15] | Potency [16] | Potency [2] | outcome [3] | outcome [4] | outcome [5] | Potency [7] | Potency [8] | Potency [10] | Potency [11] | outcome [12] | outcome [13] | outcome [14] | outcome [17]

CC/C=C\CCOC(C)OCC (configuration not stated)
inactive: Potency [1] | outcome [3] | outcome [5] | outcome [6] | Potency [7] | Potency [8] | Potency [9] | Potency [10] | Potency [11] | outcome [12] | outcome [14] | outcome [17] | Potency [18]

Nc1c2c(nc3c1CCC3)CCCC2
inactive: Potency [1] | Potency [2] | outcome [3] | outcome [4] | outcome [5] | outcome [6] | Potency [7] | Potency [8] | Potency [10] | Potency [11] | outcome [12] | outcome [13] | outcome [14] | outcome [17] | Potency [18]

Nc1ccn([C@@H]2O[C@H](CO)[C@@H](O)[C@@H]2O)c(=O)n1
inactive: Potency [1] | Potency [2] | outcome [3] | outcome [4] | Potency [7] | Potency [8] | Potency [9] | Potency [11] | outcome [12] | outcome [13] | outcome [14] | Potency [18]

COc1cccc(OC)c1C(=O)N[C@@H]1C(=O)N2[C@@H]1SC(C)(C)[C@@H]2C(=O)O
inactive: Potency [2] | outcome [3] | outcome [5] | Potency [7] | Potency [8] | Potency [11] | outcome [12] | outcome [13] | outcome [14]

CCCC(=O)O[C@]1(C(=O)CC)CC[C@H]2[C@@H]3CCC4=CC(=O)CC[C@]4(C)[C@H]3[C@@H](O)C[C@@]21C
active: Potency [8] 0.0075 µM
inactive: Potency [15] | Potency [1] | outcome [3] | Potency [7] | Potency [10] | Potency [11] | outcome [12] | outcome [13] | outcome [14]

NC(N)=NCCN1CCCCCCC1
inactive: activity change, negative = cytotoxicity [1] -1.24% [at 0.35 µM] | activity change, negative = cytotoxicity [2] 2.58% [at 0.349 µM] | activity change, negative = cytotoxicity [3] 9.29% [at 0.349 µM] | cAMP activity change [5] 3.9% [at 0.349 µM] | activity change, negative = inhibition [6] -0.745% [at 0.349 µM] | activity change, negative = cytotoxicity [7] 3.85% [at 0.349 µM] | activity change, negative = inhibition [9] 0.475% [at 0.348 µM] | activity change, negative = cytotoxicity [10] -0.514% [at 0.348 µM] | activity change, negative = cytotoxicity [11] 0.507% [at 0.349 µM] | activity change, negative = cytotoxicity [13] -17.1% [at 0.29 µM] | activation [14] 0.678% [at 0.29 µM]

CCCCOC(=O)CCC(C)=O
inactive: Potency [1] | Potency [2] | outcome [3] | outcome [4] | outcome [5] | outcome [6] | Potency [7] | Potency [8] | Potency [9] | Potency [10] | Potency [11] | outcome [12] | outcome [14] | outcome [17] | Potency [18]

c1coc(CNc2ncnc3nc[nH]c23)c1
inactive: Potency [1] | Potency [2] | outcome [3] | outcome [5] | Potency [7] | Potency [8] | Potency [9] | Potency [10] | outcome [12] | outcome [13] | outcome [14]

Cc1ccc(C(=O)c2ccc(CC(=O)O)n2C)cc1
inactive: Potency [1] | Potency [2] | outcome [3] | outcome [4] | outcome [5] | outcome [6] | Potency [7] | Potency [8] | Potency [10] | Potency [11] | outcome [12] | outcome [13] | Potency [18]

CCOC(=O)c1cnc2c(cnn2CC)c1NN=C(C)C
inactive: Potency [15] | Potency [2] | outcome [3] | Potency [7] | Potency [8] | Potency [10] | Potency [11] | outcome [12] | outcome [13]

Cc1ccccc1N=C(N)N=C(N)N
inactive: Potency [1] | Potency [2] | outcome [3] | outcome [5] | outcome [6] | Potency [7] | Potency [8] | Potency [9] | Potency [10] | Potency [11] | outcome [12] | outcome [13] | outcome [14] | outcome [17] | Potency [18]

O=C(CO)[C@@H](O)[C@H](O)[C@H](O)CO
inactive: Potency [15] | Potency [16] | Potency [2] | outcome [3] | outcome [5] | outcome [6] | Potency [7] | Potency [8] | Potency [9] | Potency [10] | Potency [11] | outcome [12] | outcome [13] | outcome [17] | Potency [18]

— PubChem BioAssay (Tox21)
